Results on 29 compounds are retold here after PubChem BioAssay (EPA / NIEHS).

Several values for one entry are separate records, joined by “and”; a condition that tells them apart may be missing. Equal entries are not always repeated. Results filed as inconclusive are left out. Activity calls are given as the source filed them. Rule for the calls: active = hit-call score of the fitted dose curve at least 0.9, where 1 is the maximum; inconclusive = response in the unintended direction; inactive = score below 0.9.

Sequence of Retinoic acid receptor RXR-alpha (Homo sapiens) (P19793 whole entry, looked up, the tested form may be a part): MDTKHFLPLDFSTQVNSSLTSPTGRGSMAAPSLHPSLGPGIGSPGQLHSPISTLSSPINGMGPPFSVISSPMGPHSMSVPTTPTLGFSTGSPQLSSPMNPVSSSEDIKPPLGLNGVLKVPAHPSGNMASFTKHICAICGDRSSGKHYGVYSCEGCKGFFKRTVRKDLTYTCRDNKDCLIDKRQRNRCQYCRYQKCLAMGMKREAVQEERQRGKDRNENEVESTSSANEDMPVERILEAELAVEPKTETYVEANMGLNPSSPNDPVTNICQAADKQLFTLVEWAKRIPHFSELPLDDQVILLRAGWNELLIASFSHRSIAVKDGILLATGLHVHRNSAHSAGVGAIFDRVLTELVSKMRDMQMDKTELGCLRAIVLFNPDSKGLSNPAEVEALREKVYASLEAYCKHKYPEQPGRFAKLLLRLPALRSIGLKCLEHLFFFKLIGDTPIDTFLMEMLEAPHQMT
Sequence of Peroxisome proliferator-activated receptor gamma (Homo sapiens) (P37231 whole entry, looked up): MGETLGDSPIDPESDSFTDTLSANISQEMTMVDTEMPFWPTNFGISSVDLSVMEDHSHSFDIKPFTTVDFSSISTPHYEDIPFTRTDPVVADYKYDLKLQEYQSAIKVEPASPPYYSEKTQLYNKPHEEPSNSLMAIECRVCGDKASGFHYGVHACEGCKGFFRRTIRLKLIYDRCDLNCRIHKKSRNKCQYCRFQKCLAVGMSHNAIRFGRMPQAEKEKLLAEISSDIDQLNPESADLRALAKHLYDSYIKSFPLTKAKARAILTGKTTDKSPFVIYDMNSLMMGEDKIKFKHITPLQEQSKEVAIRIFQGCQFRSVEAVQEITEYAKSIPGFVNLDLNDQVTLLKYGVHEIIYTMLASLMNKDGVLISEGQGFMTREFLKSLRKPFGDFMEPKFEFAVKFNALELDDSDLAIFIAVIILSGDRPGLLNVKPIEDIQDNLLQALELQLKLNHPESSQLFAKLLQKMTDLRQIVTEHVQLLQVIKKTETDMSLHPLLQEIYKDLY

One experiment deals with Retinoic acid receptor RXR-alpha (Homo sapiens) (UniProt P19793). The experiment can be described thus: OT_NURR1_NURR1RXRa_1440: Odyssey Thera (OT) 24-hour HEK293T Protein Complementation Assay for Nurr1/retinoid X receptor (RXR) (AID 2283386). The method, boiled down:
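HEK293T protein-fragment complementation of Nurr1 and RXRα fused to reporter fragments; compounds 24 h. Fluorescence gain from reconstituted reporter fitted versus DMSO.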
Turning to `Nc1ccc(N)cc1`, the call was inactive.

Regarding `CCOCn1c(-c2ccc(Cl)cc2)c(C#N)c(Br)c1C(F)(F)F`, the AC50 was 25.2 µM (active).

In the case of `COC(=O)Nc1cccc(OC(=O)Nc2cccc(C)c2)c1`, the compound was classed as inactive.

Consider `Cc1cc(Cl)ccc1OCCCC(=O)O`, for which the outcome was inactive.

In the case of `O=C(CBr)c1ccc(O)cc1`, the compound was called inactive.

In the case of `O=C(NC(=O)c1c(F)cccc1F)Nc1cc(Cl)c(OC(F)(F)C(F)C(F)(F)F)cc1Cl` (centres undefined), the AC50 was 50 µM (active).

For the compound `Oc1cc(Cl)c(Cl)cc1Cl`, the AC50 was 81.6 µM (active) and 83.4 µM (active).

Regarding `O=c1nc(O)n(Cl)c(=O)n1Cl`, the call was inactive.

As to `CCCCCCCCCCCCN(C)C`, the compound was classed as inactive.

For `CCOc1ccc(N)cc1`, the result was inactive.

Take `OCCN(CCO)CCO`: the outcome was inactive.

On to `O=C(O)C1(c2ccc3c(c2)OC[C@H](Cc2ccc(-c4ccccc4)cc2)[C@H]3O)CCCC1`, for which the AC50 is 79.5 µM (active) and 87.5 µM (active).

Take `N#Cc1cccnc1`: the compound was classed as inactive.

`Clc1cccc(Cl)c1Cl`: the compound was called inactive.

Regarding `O=c1[nH]c(=O)n(Cl)c(=O)n1Cl`, the compound was classed as inactive.

For `CC(C)=CC1C(C(=O)OCc2cccc(Oc3ccccc3)c2)C1(C)C` (centres undefined), the call was inactive.

As for `O=C(NC(=O)c1c(F)cccc1F)Nc1ccc(Cl)cc1`, the call was inactive.

Regarding `Nc1ncn[nH]1`, the compound was classed as inactive.

On to `CCOP(=S)(OCC)O/N=C(\C#N)c1ccccc1`, for which the result was inactive.

For `CCCCCCCCCCCCOS(=O)(=O)O`, the compound was called inactive.

As for `OCCCCO`, the result was inactive.

On to `CCCCCCCCCCCCc1cccc(S(=O)(=O)O)c1`, for which the outcome was inactive.

On to `COc1nn(C(=O)NS(=O)(=O)c2ccccc2OC(F)(F)F)c(=O)n1C`, for which the outcome was inactive.

For the compound `CN(C)C(=S)S`, the compound was classed as inactive.

As to `O=S1(=O)OC(c2cc(Br)c(O)c(Br)c2)(c2cc(Br)c(O)c(Br)c2)c2ccccc21`, the AC50 is 14.4 µM (active).

With `O=S1OC[C@@H]2[C@H](CO1)[C@]1(Cl)C(Cl)=C(Cl)[C@@]2(Cl)C1(Cl)Cl` (some centres undefined), the compound was called inactive.

As for `O=C(O)COc1cc(Cl)c(Cl)cc1Cl`, the compound was classed as inactive.

For the next experiment, the target named is Peroxisome proliferator-activated receptor gamma (Homo sapiens) (UniProt P37231). Kind of experiment: OT_PPARg_PPARgSRC1_0480: Odyssey Thera (OT) 8-hour Protein-Complementation Assay for Peroxisome Proliferator-activated Receptor Gamma / SRC-1 Co-activator (AID 2283387).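 Note: nuclear to cytoplasmic split Venus YFP fluorescence ratio reporting PPARg SRC-1 interaction.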 The method, boiled down:
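Split-YFP (IFP1/IFP2) PPARg/SRC-1 reporter, HEK293T, 37 °C, 5% CO2; 8 h compound; formaldehyde fix + Draq5; high-content imaging, N/C ratio, ≥350 cells/image, positive direction vs DMSO.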
As to `CCOCn1c(-c2ccc(Cl)cc2)c(C#N)c(Br)c1C(F)(F)F`, the result was inactive.

In the case of `CCC[CH2][Sn]([CH2]CCC)([CH2]CCC)[CH2]CCC`, the compound was called inactive.

Regarding `COC(=O)Nc1cccc(OC(=O)Nc2cccc(C)c2)c1`, the result was inactive.

As for `O=C(O)C1(c2ccc3c(c2)OC[C@H](Cc2ccc(-c4ccccc4)cc2)[C@H]3O)CCCC1`, the outcome was inactive.

Consider `Clc1cccc(Cl)c1Cl`, for which the call was inactive.

With `C=CCN=C=S`, the compound was classed as inactive.

With `COc1nn(C(=O)NS(=O)(=O)c2ccccc2OC(F)(F)F)c(=O)n1C`, the outcome was inactive.
